Measurements taken from ChEMBL document CHEMBL3988442, “University of Dundee, Small-Polar-MMV Screening Library” (2021).
About 440 (0.52%) of roughly 85,000 compounds showed an effect of 50% or more. For the sample, strong results were picked, then their nearest neighbours and some compounds at random.

Test: In vitro enzyme assay to detect hydrolysis of chlorophenol red-beta-D-[…] directly proportional to the number of Toxoplasma stably expressing beta-galactosidase
Format: functional, organism-based, Toxoplasma gondii
Parameters: scale not given: in the data most compounds retested in dose-response had high values

SMILES | Percent Effect (50 µM) [%] | Percent Effect (10 µM) [%]
CC(C)c1nccc(C2(c3ccccc3Cl)CCNCC2)n1 | – | 24.49
Cn1cc(CN2C[C@@H]3COC[C@@H](C(=O)N4CCCCO4)[C@@H]3C2)cn1.O=C(O)C(F)(F)F.O=C(O)C(F)(F)F | – | 0.4992
CCNC(=O)C1CN(C(=O)C(O)c2ccc(Br)cc2)C1 (stereo not drawn) | -1.346 | –
CC(C)n1nc2c(cc1=O)CN(c1ncnc3ccccc13)CC2 | – | -24.89
CCOC(=O)N1CCN(C(=O)c2ccco2)CC1 | 9.256 | –
CCCn1ccnc1CNC(=O)c1ccc(F)c(O)c1 | 10.15 | –
Cc1cc(NC(=O)COc2ccc3c(c2)OCO3)no1 | 15.18 | –
CNC(=O)NCc1cccnc1OC1CCCC1 | 56.84 | –
Cc1csc(S(=O)(=O)NCCCOCC2CCCO2)n1 (stereo not drawn) | -3.897 | –
COC(=O)N1CCC(Nc2nnc(C(F)(F)F)s2)CC1 | 9.072 | –
COc1c(CNCCCNS(C)(=O)=O)c(C)nn1C | -17.44 | –
CC(CN)C(=O)Nc1cn[nH]c1 (stereo not drawn) | 55.25 | –
CCNC(=O)CN1CCCC(c2nccn2CC)C1 (stereo not drawn) | 95.83 | –
CC(C)CNc1cc(-c2c[nH]nc2C2CCN(C(=O)C3CC3)C2)ccn1 (stereo not drawn) | – | 86.59
CSCC(CCO)NC(=O)c1cccc(Cl)c1F (stereo not drawn) | – | -4.915
Cn1nccc1NC(=O)N1CCOCC1C1CC1 (stereo not drawn) | -2.135 | –
N#Cc1ccnc(SCc2ccncc2)c1 | 30.75 | –
COc1ccc(C)cc1NC(=O)Cn1ccnc1 | 17.12 | –
NCc1ccnc(OCC2CC2)c1 | 3.263 | –
CCN1CCN(S(=O)(=O)c2cnc(NC(C)=O)s2)CC1 | – | -3.243
COc1cccc(CO)n1 | -5.543 | –
Cc1ccccc1NC(=O)CCN1CCN(C)CC1 | -26.18 | –
CNC(=O)[C@@H]1CSCN1c1ccc(C(F)(F)F)cn1 | 98.68 | –
O=C(NCCSCc1cccc(Cl)c1)C1CNCCO1 (stereo not drawn) | 4.575 | –
CN1C(=O)[C@H]2CN(Cc3cccc(Cl)c3F)C[C@H]2C1=O | -8.035 | –

SMILES | Percent Effect (50 µM) [%] | Percent Effect (10 µM) [%]
CN(Cc1noc(C2CC2)n1)C1CCN(Cc2ccc(F)c(F)c2)C1 (stereo not drawn) | – | 1.098
NCCNC(=O)c1ccc(-c2ccc(Cl)cc2)s1 | 89.1 | –
Cn1cnc2c1CCN(Cc1cccc(C(N)=O)c1)C2 | – | 1.729
CC(Nc1ccc(C#N)cn1)c1ccc2c(c1)OCO2 (stereo not drawn) | 3.939 | –
Cc1ccc(OCCN2CCOCC2)cc1 | -4.655 | –
CS(=O)(=O)C1CCCCN(C(=O)CC2CCSCC2)C1 (stereo not drawn) | -13.3 | –
CS(=O)(=O)CCn1ccnc1-c1ccc(Cl)s1 | -2.415 | –
CCCc1nc(NCCCOCC)c2c(n1)c(C)nn2CC | – | 72.53
Cc1nc2c(c(NCc3cnc4c(c3)CCC4)n1)CNC2 | – | -1.27
Cc1ccc(C(=O)NCC(C)(C)N(C)C)cn1 | -0.683 | –
CC(C)(C)c1cc(NC(=O)CN2CCC(O)CC2)on1 | -5.429 | –
Cc1cc(C(=O)Nc2ccc(OCC(N)=O)cc2)on1 | 12.73 | –
O=C(Cn1cc(Br)ccc1=O)NCC1CCOC1 (stereo not drawn) | -15.74 | –
CC(C)c1cc(NC(=O)c2cccnc2)[nH]n1 | – | 41.77
CS(=O)(=O)NCc1ccc(CN2CCCC2=O)cc1 | 69.78 | –
Cn1cc(CN(C(=O)c2ccc(N)nc2)C2CC2)cn1 | 96.08 | –
OC1CCN(c2ccnc(NCCc3ccccc3Cl)n2)C1 (stereo not drawn) | – | 73.82
Cc1nn(C)c(C)c1NC(=O)N1CCSCC1 | -12.54 | –
Cc1ccc(CN(CCCn2ccnc2)Cc2cc(F)ccc2F)s1.O=C(O)CC(O)(CC(=O)O)C(=O)O | – | 64.14
O=C(NCC(O)C1CCCCC1)[C@@H](O)c1ccccc1 (stereo partly drawn) | -2.815 | –
CC(Nc1cccc2c1OCCO2)C(=O)Nc1ccc(S(N)(=O)=O)cc1 (stereo not drawn) | – | 5.712
CC(N)C(=O)N(C)C1CCOCC1 (stereo not drawn) | -25.47 | –
CCCC(C)C(=O)N1CCOCC1 (stereo not drawn) | -3.427 | –
OC(CNC1CCOCC1)c1cccc(OCc2ccccc2)c1 (stereo not drawn) | – | 6.488
CCc1ccc(CN2CCCn3c(nc(Cn4ccnc4)cc3=O)C2)o1.O=C(O)C(F)(F)F.O=C(O)C(F)(F)F | – | 1.534

SMILES | Percent Effect (50 µM) [%] | Percent Effect (10 µM) [%]
CCC(C#N)NC(=O)c1cnc(OC(C)C)c(Cl)c1 (stereo not drawn) | 77.34 | –
O=C(NCCc1nnc[nH]1)C1SCCc2ccccc21 (stereo not drawn) | -20.61 | –
CNc1cc(-c2cccc(OC)c2)[nH]n1 | 98.42 | –
Cc1ccccc1-c1nnn(CC(O)CC(F)(F)F)n1 (stereo not drawn) | -8.034 | –
Cc1cc(NCCO)nc(N2CCCC2)c1C#N | – | 1.046
CN(CCC#N)C(CCO)c1ccccc1 (stereo not drawn) | 25.8 | –
CNCc1ccc(OCc2ccc3c(c2)OCCO3)cc1.Cl | – | 14.53
O=C(NCCCN1CCCCC1)c1ccc(-n2ccc3ccccc32)s1 | – | 79.49
COCC1CN(Cc2ccc(C)s2)Cc2nnn(C)c21.O=C(O)C(F)(F)F (stereo not drawn) | – | 3.713
C[S+]([O-])c1nncn1Cc1cccc2cccnc12 (stereo not drawn) | -6.749 | –
COC(=O)c1cccc(COC(=O)CCNC(C)=O)c1 | -1.212 | –
CCN(CC(C)C#N)C(=O)c1ccc(Br)o1 (stereo not drawn) | 96.74 | –
COc1ccc2ccccc2c1CNCC1CCS(=O)(=O)C1.Cl (stereo not drawn) | – | -11.16
Cn1nnc2c1C(COCC1CC1)CN(C(=O)Cc1ccsc1)C2 (stereo not drawn) | – | -4.213
Cc1noc(NC(=O)c2ccc(OC(F)(F)F)cc2)n1 | – | 62.71
Cc1cccc(NC(=O)NC2CCN(C)CC2)c1 | -9.939 | –
NS(=O)(=O)c1ccc(Sc2ccc(F)cc2F)nc1 | -8.713 | –
Cc1cc(CNCc2c(C)nn(C)c2N2CCOCC2)no1 | – | -17.93
O=C(Cn1cc(Cl)cn1)N1CCCC(c2ccn[nH]2)C1 (stereo not drawn) | – | -16.77
CC(C)(C)NCC(=O)Nc1ccc(Cl)cn1 | -9.06 | –
CN1CCCCC1CCC(=O)NCCCn1cccn1 (stereo not drawn) | -6.664 | –
NCC(=O)Nc1ccccc1 | 0.1294 | –
O=C(c1cnccn1)N1CCc2ncc(CN3CCOCC3)n2CC1 | – | -7.352
COc1ccc(C(CO)N(C)Cc2ccncc2)cc1 (stereo not drawn) | 7.987 | –
COC(=O)c1ccc(CN2CCCC(CO)C2)cc1 (stereo not drawn) | -14.35 | –

SMILES | Percent Effect (50 µM) [%] | Percent Effect (10 µM) [%]
O=C(NCC1CCN(C2CC2)C1)c1ccccc1F (stereo not drawn) | 13.84 | –
CCn1ccc(C(=O)NCc2ccco2)n1 | -13.38 | –
Cn1nccc1C(=O)NC1Cc2ccccc2C1 | 4.859 | –
O=S(=O)(CCN1CCCC1)c1ccc(Cl)cc1 | 0.9615 | –
NCc1ccc(OCC(F)F)cc1 | -2.459 | –
COc1c(CNC2(c3noc(C)n3)CCC2)c(C(C)C)nn1C.Cl | – | 11.38
CC(C)COC1CCN(S(=O)(=O)Cc2cccc(F)c2)CC1 | – | 8.24
Cc1cncc(C(=O)N2CCCCC2c2nc[nH]n2)c1 (stereo not drawn) | – | 2.456
c1csc(N2CCN(c3ncnc4sccc34)CC2)n1 | – | 15.87
CN(C)C(=O)N1CC2(CCOCC2)c2cc(NS(=O)(=O)C3CC3)ccc21 | – | -3.564
CC(CNC(=O)c1cccc(OC(F)F)c1)N(C)C (stereo not drawn) | -0.9989 | –
Cc1noc(C)c1CNC(=O)c1csc(S(N)(=O)=O)c1 | -3.715 | –
O=C(NCCc1ccccc1F)C1CCNCC1 | -5.827 | –
CCOc1ncccc1C(=O)N1CCCN(CC)CC1 | 8.353 | –
CCC(C)C(=O)Nc1nccs1 (stereo not drawn) | -54.41 | –
COCC(C)(O)C(F)(F)F (stereo not drawn) | 7.186 | –
COC(=O)CCN1CCNC(=O)C1c1cccs1 (stereo not drawn) | -1.577 | –
COCCCNc1ccc(Br)cn1 | 6.813 | –
CCOc1cccc(NC(=O)NCCN(C)C)n1 | -13.49 | –
CN(CC(=O)N1CCOCC1)Cc1cc(Br)cs1 | 6.245 | –
CCN1CCN(S(=O)(=O)c2c(F)cccc2F)CC1 | -8.353 | –
O=C(CCN1C(=O)CCC1=O)Nc1ccc(F)cc1 | 6.107 | –
CC(C)COCCN1CCN(Cc2ccon2)CC1 | 0.7264 | –
CCCc1nc(NCCc2ccccc2)c2c(n1)c(C)nn2CC | – | 68.81
CC(C)OCC(O)CN1CCN(C(C)C)CC1 (stereo not drawn) | -5.583 | –

SMILES | Percent Effect (50 µM) [%] | Percent Effect (10 µM) [%]
CC1CCCN(Cc2nc(N)nc(N(C)C)n2)C1 (stereo not drawn) | 28.57 | –
COc1ccc(S(=O)(=O)Nc2cnc(N(C)C)nc2)cc1 | – | -8.947
O=C(CN1CC(c2nc(C3CC3)no2)C1)N1CCOCC1.O=C(O)C(=O)O | – | 76.44
CCn1cc(S(=O)(=O)NCC2CCN(C3CC3)C2)cn1 (stereo not drawn) | 3.955 | –
COc1ncccc1C(=O)NCC(=O)N1CCCC1 | -2.429 | –
COc1ccc2cc(C(=O)N(C)C)c(C)nc2c1 | -8.962 | –
Cc1noc(C)c1COC1CCNC1 (stereo not drawn) | 7.368 | –
CCn1cc(CN(C)S(=O)(=O)c2cnn(C)c2)cn1 | – | 10.44
Cc1cc(=O)n2c3c(cc(S(=O)(=O)NC4CC4)cc13)CCC2 | – | 88.28
CC1CCCN(CCCN)C1 (stereo not drawn) | 8.539 | –
O=C(NCc1ccc2c(c1)OCO2)N1CCCCC1 | -4.35 | –
Cc1ccc(-c2cc(C(=O)NCCC3=CCCCC3)[nH]n2)o1 | – | 28.69
Cn1ccnc1CN1CCC(c2ccnc(-c3cccc(O)c3)c2)C1 (stereo not drawn) | – | 55.29
CCc1cc(=O)[nH]c(-n2nc(C3CC3)cc2NC(=O)C2CC2)n1 | – | 96.09
Clc1cnn(CCN2CCN(C3CCNC3)CC2)c1 (stereo not drawn) | 12.09 | –
CCN1CCN(CC(=O)Nc2ccc(OC)cc2)CC1 | 6.454 | –
COc1c(C(=O)N2CCOCC2)cnc2c1c(C)nn2C | – | -14.92
Cc1cc(F)ccc1NC(=O)NCC1(O)CCNC1 (stereo not drawn) | -14.34 | –
CC(C)(C)OC(=O)NC[C@@H]1CCC[C@H]1N | -4.138 | –
Cc1cnn(-c2cncc(C(N)=O)c2)c1 | – | 0.2718
Cn1cc(S(N)(=O)=O)c(C(F)(F)F)n1 | 17.97 | –
NCc1ccccc1OC(F)(F)F | 14.39 | –
CC(=O)Nc1ncc(S(=O)(=O)N2CCOCC2)s1 | – | -6.42
